# High-throughput results from PubChem BioAssay.
# The list is not random: actives were taken first. Their share in the collection is about 6.8%.
# PINK1 modulator: PINK1 expression modulation | PINK1 immunofluorescence, high-content cytometry, 24 h | Potency, µM (titrated, usually from 76.6 µM), for inactives: at the top dose activation (PINK1 increase), hits mostly activators | 410,000 tested, 0.2% active | AID 624263; active means well fitted activation curve with a large enough effect; inconclusive means small, poorly fitted or top-dose-only effect; cell line not stated here; further: % of control where 0% means no effect; nearly all actives have a fitted effect of over 65% in size
#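 Decision-based qHTS: stable cells, 24 h exposure to five compound concentrations, CCCP as control. Fixed cells stained for PINK1 plus nuclear, mitochondrial and cell markers, cytometer read.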
# KB-3-1 tox: kills parental KB-3-1 adenocarcinoma cells; Potency, µM (highest dose often 46.1 µM), actives largely listed as cytotoxic; KB-3-1 viability, CellTiter-Glo ATP luminescence, 72 h; 400,000 tested, 1.4% active; further: on the % scale 0 is the no-effect control and ±100 the full control effect; nearly all actives have a fitted effect of over 60% in size
#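 Screening of KB-3-1 cells (DMEM, 10% FBS, phenol-red free) ran from lowest to highest compound concentration; after 72 h at 37 °C viability was read luminescently and curves fitted.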
# MCF10A rerep: induces DNA re-replication in MCF 10a normal breast cells; MCF 10A DNA re-replication, Hoechst nuclear intensity, 48 h; Potency, µM (doses to about 46.1 µM), without a hit: at the top dose activity, positive = re-replication, hits mostly activators; 350,000 tested, 2.9% active; AID 624296; further: % of control where 0% means no effect; nearly all actives have a fitted effect of over 50% in size
# KB-V1 MDR tox: KB-V1 MDR subline cytotoxicity. KB-V1 MDR cells viability, CellTiter-Glo, 72 h. Potency, µM (titrated, usually from 46.1 µM), most hits filed as cytotoxic. 400,000 tested, 3.4% active; further: on the % scale 0 is the no-effect control and ±100 the full control effect; nearly all actives have a fitted effect of over 60% in size
#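 Luminescent ATP read-out (CellTiter-Glo, 10 min) measures survival of drug-selected KB-V1 MDR cells after 72 h, 37 degrees C compound exposure. Medium: phenol-red-free DMEM, 10% FBS. Values from fitted concentration-response curves.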
# PTAP TSG101 blk: blocks PTAP/TSG101 interaction to inhibit HIV-1 budding; 340,000 tested, under 10 active; Q99816; Potency, µM (top dose mostly 115 µM), for the others: top-dose activity change, negative = inhibition, most hits filed as inhibitors; Fluorescence polarization, FITC-PTAP peptide / Tsg101 binding; AID 493005; active means well fitted inhibition curve with a large enough effect in the main read-out, with a control signal flat, not every such curve was filed as active; inconclusive means small, poorly fitted or top-dose-only effect, or effect the other way, or a change in a side signal; inactive means no such curve, though single readings can be large or run the other way; further: % of control where 0% means no effect
# Target sequence (Q99816 whole entry, looked up): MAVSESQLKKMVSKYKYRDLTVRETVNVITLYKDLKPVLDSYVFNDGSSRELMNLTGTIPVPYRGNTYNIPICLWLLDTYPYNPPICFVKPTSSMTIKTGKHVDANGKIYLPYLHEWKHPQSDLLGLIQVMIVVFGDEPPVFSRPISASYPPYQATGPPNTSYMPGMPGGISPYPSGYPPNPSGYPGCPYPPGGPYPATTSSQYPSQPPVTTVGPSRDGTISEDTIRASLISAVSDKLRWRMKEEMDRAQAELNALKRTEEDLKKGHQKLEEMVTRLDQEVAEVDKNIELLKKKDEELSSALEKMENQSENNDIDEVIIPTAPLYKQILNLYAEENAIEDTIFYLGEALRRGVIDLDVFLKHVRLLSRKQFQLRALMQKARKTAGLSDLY
#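 Fluorescence polarization binding of Tsg101 binding domain (10 uM final) to FITC-labeled PTAP peptide (50 nM final) in HEPES pH 7.5 buffer with NaCl, Tween 20, EDTA, TCEP. Compounds added before peptide; binding 20 min at RT.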
# SW480 rerep: DNA re-replication induction in SW480 cells | SW480 DNA re-replication, Hoechst DNA content imaging, 48 h | Potency, µM (series often up to 46.1 µM), for the others: at the top dose re-replication activation, hits mostly activators | 340,000 tested, 1.8% active | AID 624297; further: % of control where 0% means no effect; nearly all actives have a fitted effect of over 55% in size
#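 SW480 cells exposed to compounds for 48 hr at 37 C, 5% CO2, then Hoechst-stained 40 min. Nuclear DNA content imaged by fluorescence scanning (405 nm excitation, 500-530 nm emission); re-replication scored as increased high-intensity nuclei.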
# The depositor's hits bear a star; i = inactive; ? = inconclusive; . = not tested or not shown; [ ] = remark or other dose. Unless noted, the call rests on the fitted dose curve; in most records, active means well fitted curve in the direction sought with a large enough effect; inconclusive means small, poorly fitted or top-dose-only effect, or another doubt; inactive means no such curve, though single readings can be large; an effect the other way counts as inactive or inconclusive. Potency means the concentration at half of the fitted maximal effect.
SMILES,PINK1 modulator,KB-3-1 tox,MCF10A rerep,KB-V1 MDR tox,PTAP TSG101 blk,SW480 rerep
CCCCOc1ccc(C2C(C(=O)c3ccc(C)o3)=C(O)C(=O)N2CC2CCCO2)cc1 (stereo not given),-2.6%,?,-1.7%,11.6µM*,1.1%,?
COc1ccc(C(O)c2nccc3cc(OC)c(OC)cc23)cc1OC (stereo not given),0.5%,?,3.5%,8.2µM*,-8.7%,-3.2%
COc1ccccc1NS(=O)(=O)c1cc([N+](=O)[O-])ccc1N/N=C/c1c(C)[nH]c2ccccc12,9.4%[38.3 µM],i,?,i,9.0%,11.8%
O=C(Cn1cncn1)N1CCOc2ccc(CN3CCN(c4ccccc4)CC3)cc2C1,-0.1%,.,.,.,.,.
C=CCC[C@H](Cc1ccc(F)cc1)C(=O)OC[C@@H](NC(=O)[C@@H](CC=C)CC(=O)N[C@@H](CO)Cc1ccccc1)C(C)(C)C,11.5%,?,32.8%,i,-3.2%,?
Cc1c(CCO)c(=O)n2c([nH]c3ccccc32)c1C#N,-3.4%,i,-3.7%,i,-3.3%,-6.9%
CCCCc1c(C)c2cc(C)ccc2[nH]c1=O,-4.0%,i,8.2%,?,-5.3%,2.5%
COCCn1c(SCC(=O)N2CCc3ccccc3C2)nc2cc(Cl)ccc2c1=O,-1.0%,?,11.9%,1.84µM*,-2.4%,0.7%
COc1ccccc1C(=O)NCC(=O)N1CCN(C/C=C/c2ccccc2)CC1,6.5%,i,10.3%,8.2µM*,-1.6%,1.4%
COc1cc(C2CC(=O)c3c([nH]c(C(=O)OC4CCCCC4)c3C)C2)cc(OC)c1OC (stereo not given),7.6%,?,.,i,.,.
CCc1nnc(NC(=O)CSc2nnc3c(C)cc4c(C)ccc(C)c4n23)s1,5.1%,4.11µM*,9.2µM*,i,-2.6%,?
COc1ccc(-c2nc3cnc(Nc4ccccc4)nc3n(CCC#N)c2=O)cc1,11.2µM*,.,.,.,.,.
O=S(=O)(c1cccc(S(=O)(=O)N2CCOCC2)c1)N1CCCCC1,-2.3%,i,-1.2%,i,-5.1%,-0.1%
CCC1CN(C(=O)N2CCC(C(=O)NCc3cccc(F)c3)CC2)c2cc(C)ccc2O1 (stereo not given),-0.9%,.,.,.,.,.
CCN(CC)S(=O)(=O)c1ccc(N2CCCC2)c(NS(=O)(=O)c2ccccc2)c1,-0.8%,i,-0.3%,i,0.1%,12.4%
O=c1[nH]c2cc3c(cc2cc1CN(Cc1nnnn1C1CCCC1)C1CCCC1)OCCO3,4.8%[38.3 µM],23.1µM*,-6.2%,i,3.4%,-3.3%
COc1ccc(-c2nn(-c3ccccc3)cc2/C=N/Nc2ccc3ccccc3n2)cc1OC,5.6%,i,?,?,2.8%,25.9µM*
O=C(CSCCc1ccccn1)Nc1ccc(Br)cn1,6.5%[38.3 µM],i,12.7%,20.6µM*,-6.1%,-12.1%
CCC(C)[C@H](NC(=O)NCc1ccc(Cl)cc1)C(=O)OC (stereo not given in full),?,i,-1.2%,20.6µM*,-0.2%,-4.1%
COc1cc(/C=C/c2ccc(O)cc2)cc(OC)c1,4.6%,i,18.0%,i,0.7%,?
CCOC(=O)/C(=C\c1ccc(OC)c(OC)c1)C(=O)c1cccnc1,1.0%,i,25.9µM*,i,0.3%,20.2%
CCCCNC(=O)c1sc2ncnc(NCC3CCCO3)c2c1C (stereo not given),-0.3%,.,.,.,.,.
O=C(COC(=O)c1cccs1)Nc1nc(-c2ccccc2)cs1,1.3%,i,-4.9%,i,-9.2%,4.1%
O=C(CN1C(=O)/C(=C/c2cccc(Cl)c2)SC1=S)NC1C=CS(=O)(=O)C1 (stereo not given),0.6%,i,14.6µM*,i,-3.3%,?
COc1ccc(OC)c(Nc2nc(N)nc(-c3cc4ccccc4o3)n2)c1,6.3%,?,?,14.6µM*,-5.6%,?
SMILES,PINK1 modulator,KB-3-1 tox,MCF10A rerep,KB-V1 MDR tox,PTAP TSG101 blk,SW480 rerep
CC1(C(=O)NCc2ccccc2)Cc2c(-c3cccc(C(F)(F)F)c3)ccnc2O1 (stereo not given),1.1%,16.4µM*,.,6.51µM*,.,.
C[C@@H](c1ccccc1)N1C[C@H]2CCCN2c2cc(Br)ccc2S1(=O)=O,7.5%,?,7.31µM*,?,0.6%,16.4µM*
CC1CCC(NC(=O)CCc2cn(Cc3ccc(F)cc3)c3ccccc23)CC1 (stereo not given),0.5%,.,.,.,.,.
O=C(c1ccc2c(c1)OCCO2)C1CCN(C(=O)c2ccc(F)c(F)c2)CC1,-1.0%[38.3 µM],?,1.7%,5.8µM*,-4.5%,-4.5%
O=C(Nc1nnc(CSCc2ccc(F)cc2)s1)c1cccc([N+](=O)[O-])c1,?,?,?,4.61µM*,-3.3%,?
Cc1ccc(Nc2nc(NCc3ccco3)c3ccccc3n2)cc1,-1.7%,?,?,?,0.5%,?
CCn1c2ccccc2c2cc(/C=N/NC(=O)c3cccc(C)c3)ccc21,1.2%,?,5.8µM*,5.8µM*,-4.3%,?
COc1ccc(CCNC(=O)CCc2c(C)nc3cc(-c4ccccc4OC)nn3c2C)c(OC)c1,0.1%,i,.,i,.,.
Nc1nc(Nc2cccc(F)c2)nc(NCc2ccco2)c1[N+](=O)[O-],0.5%,?,?,?,-4.2%,?
COc1ccc(C(=O)Nc2nnc(SCc3cc(=O)n4cccc(C)c4n3)s2)cc1,-0.9%,.,.,.,.,.
O=C(CN1C(=O)S/C(=C\c2cccc(Cl)c2)C1=O)NC1C=CS(=O)(=O)C1 (stereo not given),1.9%,?,9.2µM*,i,1.1%,?
COc1cccc(-c2ccnc(-n3ncc(C(=O)NCC(C)(C)CN(C)C)c3C)n2)c1,0.2%,.,.,.,.,.
COc1cccc(NC(=O)CSc2nc(-c3ccccc3)nc3c2Cc2cc(Cl)ccc2O3)c1,0.0%,i,.,i,.,.
Cc1ccccc1-c1noc(-c2ccc(N3CCN(c4ccccc4)CC3)c([N+](=O)[O-])c2)n1,0.6%,i,.,i,.,.
O=C1NC(=S)S/C1=C\c1cccc([N+](=O)[O-])c1,?,?,18.4µM*,?,-6.1%,?
Cc1ccc(NS(=O)(=O)c2cc3c(cc2N(C)C)CCC(=O)N3)cc1C,.,i,.,i,.,.
COc1ccc(-c2nc3ccc(NS(=O)(=O)c4ccc(Cl)cc4)cc3o2)cc1,-1.3%,i,.,i,.,.
COc1cccc(NC(=O)CCc2nc(-c3cc(OC)c(OC)c(OC)c3)no2)c1,-0.6%,i,.,i,.,.
COc1cc(OC)c2c(-c3cccc(-c4ccc(CO)cc4)c3)cc(=O)oc2c1,6.9%,?,?,2.59µM*,-4.6%,0.731µM*
Cc1nn(C)c2c1c(C(F)(F)F)cc(=O)n2C(C)C(=O)Nc1ccccc1F (stereo not given),1.8%,i,.,i,.,.
CCOc1cc(/C=C2\SC(=O)N(c3ccc(O)cc3)C2=O)ccc1O,16.0%,i,2.4%,i,-3.6%,12.9%
Cc1ccccc1C(=O)N1CCN(c2ccc(NC(=O)c3ccco3)cc2Cl)CC1,-2.1%,i,?,?,-0.8%,-1.9%
